Compound activity (PubChem BioAssay)
The list is not random: actives were taken first. Their share in the collection is about 2.3%.
Bim-Mcl-1: disrupts Bim peptide binding to human Mcl-1. Q07820. Bead-based flow cytometry, Bim peptide-Mcl-1 binding. inhibition, % at 10 µM. 0.1% of 190,000 active; in the data active means inhibition above about 40%;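 further: 0% = no compound tracer wells and 100% = peptide blocker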
Target sequence (Q07820 whole entry, looked up): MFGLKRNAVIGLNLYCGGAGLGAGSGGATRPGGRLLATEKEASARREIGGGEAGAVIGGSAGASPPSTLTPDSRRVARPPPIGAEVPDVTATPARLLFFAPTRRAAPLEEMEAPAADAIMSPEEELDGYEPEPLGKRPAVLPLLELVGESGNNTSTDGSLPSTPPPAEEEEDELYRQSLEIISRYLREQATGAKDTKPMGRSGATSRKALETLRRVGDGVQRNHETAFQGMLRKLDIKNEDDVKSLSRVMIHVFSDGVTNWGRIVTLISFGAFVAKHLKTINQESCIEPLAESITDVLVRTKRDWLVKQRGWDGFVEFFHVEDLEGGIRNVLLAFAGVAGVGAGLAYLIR
Mcl1-Bid inh: disrupts binding of human Mcl-1 to Bid peptide. inhibition, % at 21.7 µM. TR-FRET Mcl-1/Bid-Dy647 peptide binding, 1536-well. 0.97% of 220,000 active. AID 1021. Q07820;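 active means compounds that cut the binding signal by more than half at the single screening dose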;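 further: His-tagged Mcl-1 with europium anti-His antibody binding Bid BH3 peptide; 0% = Mcl-1 plus peptide wells and 100% = peptide-only wells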
GLD-1 RNA inh: GLD-1-TGE RNA interaction inhibition (C. elegans). Q17339. purified GLD-1 + fluorescein TGE RNA, fluorescence polarization. inhibition, % at 5.96 µM. 0.44% of 320,000 active;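 active means percent inhibition above a per-plate cutoff, the plate mean of test compounds plus 3 SD, cut at about 30% in these data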;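 further: 0% = DMSO wells with GLD-1 and probe and 100% = wells lacking GLD-1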
Bcl-xL primary: inhibitors of human Bcl-xL. Q07817. GST-Bcl-xL / FITC-Bim BH3 peptide fluorescence polarization. inhibition, % at 10.9 µM. 0.7% of 320,000 active;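 active means inhibition above the mean of all tested compounds plus 3 SD, cutoff set per campaign, cut at about 30% in these data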;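 further: 0% = DMSO wells and 100% = unlabeled Bim-BH3 peptide competitor; inhibitors lower millipolarization by displacing the labeled peptide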
Target sequence (Q07817 whole entry, looked up): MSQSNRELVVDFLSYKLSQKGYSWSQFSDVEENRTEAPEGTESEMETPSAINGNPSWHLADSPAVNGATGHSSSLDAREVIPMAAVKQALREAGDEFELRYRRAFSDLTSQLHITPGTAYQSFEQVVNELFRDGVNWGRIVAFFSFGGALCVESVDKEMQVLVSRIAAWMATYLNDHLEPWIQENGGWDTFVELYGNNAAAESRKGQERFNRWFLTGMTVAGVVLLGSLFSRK
MCL1-BIM inh: inhibitors of human MCL1 binding to BIM-BH3 peptide | Q07820 | GST-MCL1 / FITC-Bim-BH3 fluorescence polarization | inhibition, % at 10.9 µM | 0.68% of 320,000 active;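 active means inhibition above the mean inhibition of all tested compounds plus 3 SD, set per campaign, cut at about 40% in these data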;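 further: 0% = DMSO wells and 100% = unlabeled Bim-BH3 peptide control; higher means more loss of mP so more displacement of Bim peptide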
Mcl1 Noxa PPI: disrupts binding of human Mcl-1 to Noxa peptide. Q07820. TR-FRET Mcl-1/Noxa peptide binding, 2 h. inhibition, % at 21.7 µM. 1.5% of 220,000 active. AID 1022;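 active means compounds that cut the protein-peptide binding signal by more than 50% relative to plate controls in a single-dose test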;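 further: His-tagged Mcl-1 with rhodamine Noxa BH3 peptide and terbium anti-His antibody; 0% = Mcl-1 plus Noxa peptide wells and 100% = peptide-only wells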
Active calls of the source: *; . = no result given.

SMILES	Bim-Mcl-1	Mcl1-Bid inh	GLD-1 RNA inh	Bcl-xL primary	MCL1-BIM inh	Mcl1 Noxa PPI
CCOC(=O)Cn1c(=O)oc2cc(S(=O)(=O)Nc3ccc(N(CC)CC)cc3C)ccc21	-2	-12	12	8	4	54*
O=C(COC(=O)Cc1cccc(F)c1)NCCc1ccccc1	.	.	0	5	-2	.
COC(=O)C1=CN(CC2CCCO2)C=C(C(=O)OC)C1c1ccsc1 (stereo not drawn)	0	96*	6	2	5	0
CC(C)(C)OC(=O)NCCCC1=CC2=CC(=O)C(C)(OC(=O)c3ccc(Cl)nc3)C(=O)C2=CO1 (stereo not drawn)	.	.	93*	80*	85*	.
Cn1c2ccccc2c(=O)c2c(=O)n(-c3ccccc3)c(C3CCCCC3)nc21	-3	-9	1	5	9	19
CC(C)OC(=O)c1ccccc1C(=O)c1ccc(N)c([N+](=O)[O-])c1	4	-59	0	1	-5	61*
O=C1C2C3C=CC(C2C(=O)N1c1cccc(O)c1)C1C2C(=O)N(c4cccc(O)c4)C(=O)C2C31 (stereo not drawn)	-5	-23	4	7	4	94*
CCCCCCCCCCCCCCCCn1cc[n+](CC(C)=O)c1	-1	59*	.	.	.	42
CCOc1cccc(/C=C2/NC(=O)N(CC(=O)Nc3cccc(C)c3)C2=O)c1O	1	-3	10	1	-6	1
COc1ccc(/C=C2/SC(=O)N(CCC(=O)Nc3ccc(S(=O)(=O)Nc4nccs4)cc3)C2=O)cc1	-8	42	5	3	-7	96*
COc1ccc(C(c2nnnn2C(C)(C)C)N2CCN(c3nc4ccccc4s3)CC2)cc1 (stereo not drawn)	-3	8	.	.	.	11
O=C(NC(=S)Nc1ccc2nc[nH]c2c1)c1ccccc1	.	.	-1	5	10	.
CC(=O)c1ccc(S(=O)(=O)N2CCn3cccc3C2C)cc1 (stereo not drawn)	.	.	20	43*	42*	.
CN1C2C=C3C(C#N)=C(N)C(C#N)(C#N)[C@@H](c4cccc(F)c4)[C@@H]3C1CC2 (stereo partly drawn)	0	-14	23	31*	27	12
Cc1ccc(C(=O)NNC(=O)CCC(=O)Nc2cc(C)on2)cc1	-4	86*	2	2	14	4
Cc1cccc2cc(/C=N/NC(=O)c3ccncc3)c(Cl)nc12	.	-15	4	6	9	-3
COc1cc(O)c2c(c1)OC(c1ccc(O)cc1)CC2=O (stereo not drawn)	-5	1	7	-2	2	17
COc1cc(/C=N/NC(=O)c2ccc(COc3cc(C)ccc3C(C)C)cc2)cc(OC)c1O	-5	-43	1	-1	7	51*
COc1ccc2c(c1)c1ncn(CCN3CCCC3)c(=O)c1n2C	7	-13	1	3	5	5
COCCCNC(=O)c1ccc(CS(=O)(=O)Cc2cccc(C)c2)o1	0	-1	-2	4	1	11
CN(C(=O)c1coc(=O)c2ccccc12)c1ccc(Br)cc1	-1	-29	0	0	0	-5
Cc1ccc(-c2cc(C(=O)Nc3nccs3)c3ccccc3n2)o1	-1	-5	2	18	14	67*
CCOC(=O)C1Cc2cc3c(cc2C1=O)CC(C(=O)OCC)C3=O (stereo not drawn)	0	4	.	.	.	8
CC(NC(=O)CN1CCOCC1)c1ccccc1 (stereo not drawn)	.	.	0	6	-7	.
CS(=O)(=O)c1ccc(C(=O)Nc2ccc(N3CCCC3)cc2)c(Cl)c1	-1	-32	-2	1	2	67*
SMILES	Bim-Mcl-1	Mcl1-Bid inh	GLD-1 RNA inh	Bcl-xL primary	MCL1-BIM inh	Mcl1 Noxa PPI
O=C(Cn1sc2ccccc2c1=O)NC12CC3CC(CC(C3)C1)C2	-15	32	1	22	39	53*
CCN(CC)c1ccc2cc(-c3nnc(-c4ccccc4)o3)c(=O)oc2c1	-15	6	-140	-6	-46	-2
Cc1cc(S(=O)(=O)NCc2ccccc2)ccc1OCC(=O)NCc1ccncc1	.	.	4	3	3	.
Cc1cc(Cc2ccc([N+](=O)[O-])cc2)c(C)cn1	.	.	-3	3	4	.
Cc1ccc(-c2nn(CC(=O)NCc3cc(-c4nn(C)c(=O)c5ccccc45)ccc3C)c(=O)c3ccccc23)cc1	1	79*	2	7	3	-48
COc1ccc(C(=O)O)cc1NC(=S)NC(=O)c1ccc(-c2ccc(Cl)cc2)o1	0	10	.	.	.	75*
O=C(COC(=O)c1cc[n+]([O-])cc1)Nc1ccccc1Cl	0	87*	0	1	-10	-6
CN(C)c1ccc(C(CNS(=O)(=O)c2ccc(F)cc2)c2c[nH]c3ccccc23)cc1 (stereo not drawn)	-2	-48	2	1	1	31
Clc1ccc(OCCn2ccnc2)c(Cl)c1	-2	28	7	5	3	31
COc1ccc(CCNc2nc(-c3sc(C)nc3C)cs2)cc1OC	0	73*	1	-5	-5	60*
CCSc1nnc(NC(=O)Nc2cccc(C)c2)s1	.	-7	3	3	-4	15
CN1CCN(CC(=O)NC2CCCCC2)CC1	-1	54*	5	-2	1	12
COc1ccc(CNC(=O)COC(=O)c2cc(-c3ccco3)nc3ccccc23)cc1	-1	9	.	.	.	89*
Cc1nnc(N2C(=O)C(O)=C(C(=O)c3ccco3)C2c2ccc(F)cc2)s1 (stereo not drawn)	1	-8	45*	33*	27	21
O=c1oc2ccccc2n1CCn1c2ccccc2c2nc3ccccc3nc21	12	90*	-3	3	-5	-34
CCn1c(SCC(=O)Nc2cccc(OC)c2)nc2c(c1=O)SCC2	.	.	10	4	5	.
CCCc1cc(=O)[nH]c(SCC(=O)c2c(C)[nH]c3ccccc23)n1	.	76*	-4	-2	-2	11
Cc1ccc2cc3c(N)c(C(=O)Nc4c(C)[nH]c(=O)[nH]c4=O)sc3nc2c1	-2	-32	-5	13	3	66*
COc1cc2[nH]c(=O)n(CCC(=O)N3CCN(c4cccc(C)c4C)CC3)c(=O)c2cc1OC	-3	54*	-2	1	3	21
